TWEAK Fn14 block: inhibitors of TWEAK-Fn14 signaling, primary screen, luciferase reporter cells, uHTS. TWEAK-stimulated Fn14 reporter cells, luciferase luminescence, 8 h. AID 1159606, 2016. inhibition, % at 10 µM. hit rate 2% among 360,000; in the data active = inhibition above about 50%
TROY NFkB inh: inhibitors of TROY-driven NF-kB signaling, primary screen, Q293 LMP1-TROYcd cells, NF-kB luciferase, uHTS; hit rate 0.98% among 360,000; inhibition, % at 10 µM; Q293 LMP1-TROYcd NF-kB luciferase reporter, 4 h; AID 1347056, 2019;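 active = compounds whose plate-normalised and pattern-corrected inhibition of the luciferase reporter signal at the single screening dose is 50% or more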
LGR2 inh: inhibitors of bursicon-induced LGR2 CRE-luciferase signal, primary screen, cell-based, HEK293, CRE-luciferase reporter, bursicon stimulation. Drosophila bursicon receptor LGR2 (rickets). bursicon-stimulated, 4 h. inhibition, % at 9.99 µM. AID 720647, 2013. hit rate 0.35% among 380,000;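 active = drop in luminescence signal, shown as inhibition above about 50% in the replicate tests, limit read from the data, passing the limit was not always enough; inconclusive = probably only some replicates passing the limit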;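 note: agonist challenge used bursicon conditioned medium at about half maximal strength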
HSP90 inh: HSP90 inhibitors, primary screen, cell lysate, luminescence; hit rate 0.91% among 290,000; Rabbit reticulocyte lysate, luciferase refolding luminescence, 3 h; inhibition, % at 5.6 µM; Heat shock protein HSP 90 (rabbit reticulocyte lysate; luciferase refolding); AID 1789, 2009;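 active = inhibition above the screen-wide mean plus 3 SD, computed separately per campaign, cut at about 16% in these data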;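 note: 0% = DMSO wells and 100% = 60 µM geldanamycin wells; inhibitors lower the luminescence because luciferase stays unfolded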
Starred values were filed as active, the others as inactive. Hits are enriched below; roughly 2.2% of the tested compounds scored in any of these assays.

What do the screens show for `CCOc1ccc(-c2nnc(-c3cccs3)o2)cc1`?
TWEAK Fn14 block: 63.2*; TROY NFkB inh: 21.7; HSP90 inh: 9.0

Results for O=C(C[C@@H]1C[C@H]2c3cc(NC(=O)C4CCOCC4)ccc3O[C@H]2[C@H](CO)O1)NCc1ccccc1F ?
LGR2 inh: -3.0

Results for COc1ccc(NC(C)=O)cc1S(=O)(=O)Nc1ccc2c(c1)OCCO2 ?
TWEAK Fn14 block: 56.6*; TROY NFkB inh: 53.4*; LGR2 inh: 3.6; HSP90 inh: -2.1

What do the screens show for `CC1=C(C(=O)OCc2ccc3c(c2)OCO3)C(c2ccc(O)c([N+](=O)[O-])c2)NC(=O)N1` (stereo not given)?
TWEAK Fn14 block: 71.0*; TROY NFkB inh: 43.7; LGR2 inh: -2.1; HSP90 inh: 0.4

Results for O=C(Nc1nc(-c2ccc(F)cc2)cs1)C1CCN(C(=O)c2ccc(F)cc2)CC1 ?
TWEAK Fn14 block: 57.4*; TROY NFkB inh: 30.3; LGR2 inh: 19.4

Results for O=C(C[C@@H]1CC[C@H]2[C@@H](COC[C@H](O)CN2C(=O)Nc2cc(Cl)cc(Cl)c2)O1)N1CCOCC1 ?
LGR2 inh: -9.1

How did Cc1ccc(S(=O)(=O)Nc2ccc3c(c2)C(=O)N([C@@H](C)CO)C[C@@H](C)[C@H](CN(C)C(=O)c2ccccc2)OCCCC[C@@H](C)O3)cc1 do in these assays?
LGR2 inh: -24.5

How did O=C(Nc1ccc(Cl)cc1)N[C@@H]1CC[C@@H](CCNC(=O)c2cc(Cl)cc(Cl)c2)O[C@H]1CO do in these assays?
LGR2 inh: -0.5

What do the screens show for `Cc1cc(C(=O)COC(=O)Cc2n[nH]c(=O)c3ccccc23)c(C)n1-c1ccc2c(c1)OCCO2`?
TWEAK Fn14 block: 68.3*; TROY NFkB inh: 38.5; HSP90 inh: 1.2

Results for OC(COc1ccc2cc(Br)ccc2c1)CN1CCCC1 (stereo not given) ?
TWEAK Fn14 block: 51.0*; TROY NFkB inh: 55.5*; LGR2 inh: -28.4; HSP90 inh: 4.6

What do the screens show for `CCOc1ccc(NC(=S)Nc2ccc(C)c([N+](=O)[O-])c2)cc1`?
TWEAK Fn14 block: -7.7; TROY NFkB inh: -16.5; HSP90 inh: 16.9*

What do the screens show for `Nc1ccc(C(=O)Nc2cccc3ncccc23)cc1`?
TWEAK Fn14 block: 6.4; TROY NFkB inh: -7.5; LGR2 inh: 6.2; HSP90 inh: -2.0

What do the screens show for `COc1ccc2c3c(n(C)c2c1)[C@@H](CO)N(C(=O)c1ccccn1)CC31CN(C(=O)c2ccccn2)C1`?
LGR2 inh: 0.0

Results for COc1ccc(CN(C)C[C@H]2OCCCC[C@H](C)Oc3ccc(NC(=O)c4ccccc4)cc3C(=O)N([C@H](C)CO)C[C@H]2C)cc1 ?
LGR2 inh: -1.0

What do the screens show for `Oc1c(/C=N/c2ccccn2)sc2ccccc12`?
TWEAK Fn14 block: 37.2; TROY NFkB inh: -3.6; LGR2 inh: -81.5; HSP90 inh: 3.5

What do the screens show for `COc1ccc(NC(=S)NC(=O)/C=C/c2cccs2)cc1`?
TWEAK Fn14 block: 13.8; TROY NFkB inh: -27.0; LGR2 inh: 22.8; HSP90 inh: 3.8

What do the screens show for `Nc1cc(N)cc(-c2nc3ccccc3o2)c1`?
TWEAK Fn14 block: 82.5*; TROY NFkB inh: 25.0; LGR2 inh: -5.9

How did O=C(CN1CCOCC1)NCC[C@H]1CC[C@@H](NC(=O)c2ccc3c(c2)OCO3)[C@@H](CO)O1 do in these assays?
LGR2 inh: -16.5

How did O=C(/C=C/Nc1ccc(F)cc1F)c1cccs1 do in these assays?
TWEAK Fn14 block: 60.1*; TROY NFkB inh: 10.4; LGR2 inh: 78.6*; HSP90 inh: -3.0

Results for CCC(=O)NC(=S)Nc1cccc(NC(=O)c2ccc(Cl)cc2Cl)c1 ?
TWEAK Fn14 block: 3.6; TROY NFkB inh: -12.2; HSP90 inh: 3.2

How did CN(C)C(=O)C[C@@H]1CC[C@@H]2[C@H](COC[C@H](O)CN2CC2CCOCC2)O1 do in these assays?
LGR2 inh: -4.8

What do the screens show for `COC1=C(C)C(=O)C2=C(C1=O)C1C3CC4=C(C(=O)C(OC)=C(C)C4=O)C(CNC(=O)C(C)=O)N3C(C#N)C(C2)N1C` (stereo not given)?
TWEAK Fn14 block: 99.8*; TROY NFkB inh: 63.3*; LGR2 inh: 96.5*

What do the screens show for `Clc1cccc(Cc2c(-c3ccco3)nc3ccc(Cl)cn23)c1`?
TWEAK Fn14 block: 64.4*; TROY NFkB inh: -1.9; LGR2 inh: 8.2

Results for C=CC(=O)Nc1ccc(Nc2nc(NC3CCC(N(C)C)CC3)nc3c2ncn3C(C)C)cc1 (stereo not given) ?
TWEAK Fn14 block: 95.4*; TROY NFkB inh: 71.2*

What do the screens show for `Cc1ccc2oc(NC3=NC4(CCCC4)C4=C(CCCC4=O)N3)nc2c1`?
TWEAK Fn14 block: 51.7*; TROY NFkB inh: 9.4; LGR2 inh: -1.7

Results for CC1=Nc2ccccc2/C1=C\c1sc(Nc2ccc(C)cc2)nc1O ?
TWEAK Fn14 block: 54.6*; TROY NFkB inh: 25.9; LGR2 inh: -12.6; HSP90 inh: -6.4

What do the screens show for `CN(CC(=O)Nc1cccc(F)c1)CC(=O)Nc1cccc(S(=O)(=O)N(C)c2ccccc2)c1`?
TWEAK Fn14 block: 21.5; TROY NFkB inh: 11.6

How did CC(=O)OCC1=C[C@@H]2OC(=O)C3=CO[C@@H](O[C@@H]4O[C@H](CO)[C@@H](O)[C@H](O)[C@H]4O)[C@H]1[C@@H]32 do in these assays?
TWEAK Fn14 block: 3.9; TROY NFkB inh: 1.1; LGR2 inh: -3.7

What do the screens show for `CCc1ccc(/C=C/c2c([N+](=O)[O-])c(=O)n(C)c(=O)n2C)cc1`?
TWEAK Fn14 block: 65.2*; TROY NFkB inh: 13.3; LGR2 inh: 39.6; HSP90 inh: 9.0

Results for CCOc1ccc2nc(N3CCC(C(=O)N4CCN(c5ccccn5)CC4)CC3)sc2c1 ?
TWEAK Fn14 block: 50.8*; TROY NFkB inh: 24.8; HSP90 inh: 3.7

Results for CNc1cc(-n2nc(C)cc2-c2ccccc2)ncn1 ?
TWEAK Fn14 block: 6.0; TROY NFkB inh: 14.2; HSP90 inh: -0.8

What do the screens show for `Cc1ccc(S(=O)(=O)N(C)C[C@@H]2OCCCC[C@@H](C)Oc3ccc(NC(=O)NC(C)C)cc3C(=O)N([C@H](C)CO)C[C@@H]2C)cc1`?
LGR2 inh: -11.7

How did Cc1ccc(OCC(=O)Nc2ccc3c(c2)OCCO3)cc1C do in these assays?
TWEAK Fn14 block: 53.5*; TROY NFkB inh: 44.1; LGR2 inh: -44.4; HSP90 inh: 7.5

What do the screens show for `CCCNC(=O)N1C[C@@H](C)[C@@H](OC)CN(C)C(=O)c2cc(NC(C)=O)ccc2OC[C@H]1C`?
LGR2 inh: 3.4

What do the screens show for `CCCn1c(SCC(=O)N2c3ccccc3Sc3ccccc32)nc2c1c(=O)n(C)c(=O)n2C`?
TWEAK Fn14 block: -24.6; TROY NFkB inh: 50.2*; HSP90 inh: 1.8

What do the screens show for `COc1ccc(COc2ccccc2C(=O)NCc2ccccc2)cc1F`?
TWEAK Fn14 block: 68.8*; TROY NFkB inh: 47.4; LGR2 inh: -11.8; HSP90 inh: -0.4

Results for COc1ccc(C(=O)NNC(=O)c2ccccn2)cc1 ?
TWEAK Fn14 block: 102.2*; TROY NFkB inh: 87.0*; HSP90 inh: 75.5*

What do the screens show for `O=C(C[C@@H]1C[C@H]2c3cc(NC(=O)c4cccnc4)ccc3O[C@H]2[C@H](CO)O1)NCc1ccccc1`?
LGR2 inh: 4.7

What do the screens show for `Cc1ccc(C(=O)C2CCNCC2)cc1`?
TWEAK Fn14 block: -5.7; TROY NFkB inh: -13.2; HSP90 inh: -0.4

Results for CN1CCN(C(=O)CCS(=O)(=O)c2cc3c(cc2Cl)NC(=O)CO3)CC1 ?
TWEAK Fn14 block: 12.1; TROY NFkB inh: 2.9; LGR2 inh: -11.6; HSP90 inh: -0.4
